Six1-Eya2 blk: inhibitors of human Six1/Eya2 interaction; activity change, % (concentration not given with the values); AlphaScreen GST-Six1/His-Eya2 binding, biochemical; hits give low values; 360,000 compounds, 0.56% hits; AID 651725
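GST-Six1 + His-Eya2 (5X stock: 250/500 nM); Tris pH 8.0, 300 mM NaCl, 0.05% BSA, 0.02% Tween 20; GSH donor/Ni acceptor beads; 1 h 37 °C dark; AlphaScreen readout.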
CtBP-E1A blk: CtBP/E1A binding inhibition; AID 651724; AlphaScreen GST-E1A/His-CtBP binding, 1536-well; hits give low values; 340,000 compounds, 0.49% hits; activity change, % (concentration not given with the values)
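Steps: dispense buffer (Tris pH 8.0, NaCl 300 mM, TCEP 1 mM, BSA, Tween 20); add 5X protein mix (GST-E1A, His-CtBP, 125 nM each); pin 23 nL compound; 2 h at 37 °C, dark; add 5X beads (50 ug/mL); 1 h; read.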
JMJD2E inh: JMJD2E (human) inhibition. B2RXH2. AID 2147. Potency, µM (series often up to 57.1 µM), actives largely listed as inhibitors. 230,000 compounds, 1.6% hits. JMJD2E catalytic domain, FDH-coupled NADH fluorescence (FDH is formaldehyde dehydrogenase); further: nearly all actives have a fitted effect of over 50% in size
KCNH2 3.1 inh: blocks the human KCNH2 3.1 channel isoform. AID 720553. U2OS KCNH2 3.1, thallium flux FluxOr; hits give low values. activity change, % (tested at about 1.8 µM). 340,000 compounds, 0.95% hits;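 active means maximum activity change below -70%; inconclusive means maximum activity change from -70% to -50%; inactive means maximum activity change above -50%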;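 further: thallium influx rate constant from kinetic fluorescence after stimulation buffer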
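U2OS cells transduced with KCNH2 3.1 mutant virus (1.77 x 10^8 /mL, 4 h), plated overnight at 37 C, loaded 45 min with FluxOr dye plus Red40 quencher. Thallium flux rate constant from kinetic reads after stimulation buffer, normalised to controls.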
hERG WT inh: inhibitors of human wildtype KCNH2 potassium channel | U2OS, BacMam KCNH2, thallium flux FluxOr; hits give low values | 340,000 compounds, 0.37% hits | activity change, % at 1.84 µM | AID 720551 | Q12809;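 active means maximum activity change below -70%; inconclusive means maximum activity change between -70% and -50%; inactive means maximum activity change above -50%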
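U2OS cells were transduced with wild-type KCNH2 virus (2.03 x 10^8 / mL) for 4 h at room temperature, then cultured overnight at 37 C. Thallium flux was read with FluxOr dye. Rate constants were normalized to DMSO controls.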
A number is an active result; . = inactive; ? = inconclusive; / = not tested or not shown. Rows were chosen to be rich in hits. Some 2% of all compounds tested hit in one or more screens of this group. Unless noted, no stated cut-off is given here; in the data, active means activity change below about -65%; inconclusive means mostly about -30% to -63%; inactive means weaker than that.

SMILES	Six1-Eya2 blk	CtBP-E1A blk	JMJD2E inh	KCNH2 3.1 inh	hERG WT inh
Cc1ccc(S(=O)(=O)CC#CCOC(=O)c2ccc([N+](=O)[O-])cc2)cc1	/	/	.	/	/
Cc1cc(N/N=C/c2ccccc2)nc(N)n1	.	.	.	.	.
Cc1ccc(C2N(c3ccccc3)C(=S)N3CCCN23)cc1 (stereo not given)	.	.	.	.	.
Cc1cc(C)c(O)c(-c2n[nH]c3c2C(c2cccc(O)c2)N(Cc2ccco2)C3=O)c1 (stereo not given)	.	.	.	.	-91
COc1ccc(-c2cc(=O)n(CCC#N)[nH]2)cc1	.	.	1.8µM	.	.
CCCOc1cccc(C(=O)NCCNC(=O)c2ccccn2)c1	.	.	/	.	.
CCc1ccccc1OCCCCN1CCCCC1	.	.	/	.	.
O=C(Cn1cncn1)N/N=C/c1ccncc1	.	/	.	.	.
O=C(O)/C=C/C(=O)NCC1CCC(CNC(=O)/C=C/C(=O)O)CC1 (stereo not given)	.	.	.	.	.
COC(=O)Cn1cnc(C(=O)Nc2ccc(C)c(C)c2)n1	.	.	/	-73	.
O=C(O)C1OC(Oc2c(-c3ccc(O)c(O)c3)oc3cc(O)cc(O)c3c2=O)C(O)C(O)C1O (stereo not given)	?	/	4.47µM	.	.
O=C(NCc1ccccn1)c1ccc2c(=O)n3nc(Nc4ccccc4)sc3nc2c1	.	.	/	.	.
S=c1[nH]nc(-c2ccccc2)n1Cc1ccccc1	.	.	?	.	.
O=C(Nc1ccc2c(c1)nc1n2CCN(Cc2ccccc2)C1)NC1CCCCC1	.	.	?	-84.9	.
Cc1ccc(NC(=O)c2ncn(CCCNCCCN(C)C)n2)cc1C	.	.	/	.	.
O=C(Nc1cccc(S(=O)(=O)N2CCOCC2)c1)C1CCCCN1S(=O)(=O)c1ccccc1 (stereo not given)	?	?	/	.	.
N=c1n(CCN2CCOCC2)c2ccccc2n1CC(=O)c1ccc(Cl)c(Cl)c1	.	.	.	.	.
O=C(CN1CCCCCC1)NC(c1ccccc1)c1ccccc1	.	.	/	-81.7	.
Cc1nc2ccccn2c(=O)c1CCN1CCC(C(=O)c2ccc(F)cc2)CC1	.	.	?	.	.
O=[N+]([O-])c1ccc(S(=O)(=O)Nc2nnc(C3CCCCC3)s2)cc1	.	.	/	.	.
COc1ccc(C(=O)NC2CCCCCC2)cc1S(=O)(=O)Nc1ccc(Br)cc1	.	.	.	-80.4	.
Cc1nc2ccccc2n1CC(O)COc1ccc(Br)cc1 (stereo not given)	.	.	.	.	.
CCN(CC)C(=O)CSc1nnc(-c2c[nH]c3ccccc23)o1	.	/	/	.	.
Cc1ccc2nc(-c3ccc(-c4cccc(Cl)c4)cc3)c(NCc3ccccc3)n2c1	.	.	/	-78.3	.
COc1ccc(NC(=O)CSc2nnnn2C2CC3C=CC2C3)cc1 (stereo not given)	.	.	/	.	-81
SMILES	Six1-Eya2 blk	CtBP-E1A blk	JMJD2E inh	KCNH2 3.1 inh	hERG WT inh
O=C(CSc1cccc2cccnc12)Nc1cccc(S(=O)(=O)N2CCOCC2)c1	.	.	?	.	.
COc1cccc(NC(=O)NCCCN2CCN(c3ccc(F)cc3)CC2)c1	.	.	.	-82.0	.
O=C1CCCC2=C1C(c1ccc(O)c(O)c1)Nc1ccc3ncccc3c12 (stereo not given)	.	.	25µM	.	.
CCc1cc2c(nc1CC)CCN(CC/C(C)=N/OC[C@H]1O[C@H](c3ccccc3)C=C[C@@H]1Oc1ccc(OC)cc1)C2	/	/	35.5µM	/	/
Cc1cccc(NC(=O)C(C)OC(=O)CNC(=O)C2CCCCC2)c1 (stereo not given)	.	.	/	.	-144
O=C(Nc1cccnc1)c1ccc2snnc2c1	.	.	.	-125	-151
CCOC(=O)C1CCN(C(=O)c2c(-c3ccccc3)noc2C)CC1	.	.	?	-75.4	.
COc1ccc(N=C2S/C(=C\c3ccc(OCC(=O)O)cc3)C(=O)N2CCc2c[nH]c3ccccc23)cc1	-80	.	.	.	.
C=CCn1c(-c2csc(-c3ccc(Cl)cc3)n2)n[nH]c1=S	.	.	.	-195	-187
COCCn1c(-c2cccc(Br)c2)nc2c(c(=O)c3ccccc3n2C)c1=O	.	/	.	.	.
CCOC(=O)c1ccc(N2C(=O)CC(N3CCN(C/C=C/c4ccccc4)CC3)C2=O)cc1 (stereo not given)	.	.	.	-101	-84
Cc1cccc(OCC(=O)NCC(=O)N/N=C/c2ccc(O)cc2O)c1	-84.7	/	3.16µM	.	.
CCOc1ccc(C(=O)Nc2cccc(-c3cc4ccccc4oc3=O)c2)cc1[N+](=O)[O-]	.	.	?	-92.7	?
CCc1ccccc1NC(=O)CSc1nc2n[nH]c(C)c2c(=N)n1-c1cccc(OC)c1	?	-69.9	.	.	.
CCOC(=O)C1CCN(CC(O)COc2ccc(C(C)=O)cc2)CC1 (stereo not given)	.	.	.	.	.
CCOc1ccc(CN2CCCC(CO)(Cc3ccc(F)cc3)C2)cc1 (stereo not given)	.	.	/	-97	.
CCOc1ccc(C(=O)Nc2cc(-c3nc4ccccc4[nH]3)ccc2C)cc1[N+](=O)[O-]	.	.	.	-86	.
COc1cccc(/C=N/Nc2nn3cnnc3c3ccccc23)c1O	-87.5	-91.3	17.8µM	.	.
COc1ccc(NC(=O)CSc2ccc3c4c(cccc24)C(=O)c2ccccc2-3)cc1	.	.	.	.	.
COCCN1CCn2c(nc3cc(NC(=O)NC4CCCCC4)ccc32)C1	.	.	?	.	.
O=C(N/N=C/c1ccncc1)NC1CCCCC1	.	/	.	.	.
CCc1cccc2c(C(=O)COC(=O)c3ccc([N+](=O)[O-])s3)c[nH]c12	.	.	.	.	.
C=CCN(c1ccccc1)S(=O)(=O)c1cccc(C(=O)NCc2ccco2)c1	.	.	/	-173	-241
O=C(Cn1cncn1)N/N=C/c1ccccc1O	-85	-94	?	.	.
COc1ccc(NC(=O)NCCN2CCN(c3cccc(Cl)c3)CC2)cc1	?	.	.	.	.
SMILES	Six1-Eya2 blk	CtBP-E1A blk	JMJD2E inh	KCNH2 3.1 inh	hERG WT inh
COCCn1cnnc1SCC(=O)Nc1sc2c(c1C#N)CCC2	.	.	/	.	.
COc1ccc2c(c1)C(=O)CCC2c1ccccc1 (stereo not given)	.	.	/	-119.7	.
COc1cccc(C=NNC(=O)c2ccncc2)c1O	-80.0	-94.0	/	.	.
O=C1/C(=C\c2ccco2)SC(=S)N1c1ccccc1	.	.	20µM	.	.
CSC(=S)NN=C(C)c1cccc(C)n1	-91.2	-92.5	/	.	?
C=CCNC(=S)N/N=C(\C)c1ccccn1	-89	-97	8.9µM	.	.
OC(CN1CCN(C(c2ccccc2)c2ccccc2)CC1)c1ccc(Br)cc1 (stereo not given)	.	/	/	-103.9	-103.1
S=c1[nH]c2ccc(Cl)cc2s1	.	/	7.9µM	.	.
